Source: PubChem BioAssay
This excerpt belongs to a sample that is enriched for hits.
JNK3 blocker = inhibitors of human JNK3 kinase. P53779. purified JNK3 kinase activity, HTS. inhibition, % at 8 µM. hit rate 0.61% among 60,000; in the data active means inhibition above about 17%
D1 allo mod = allosteric modulators of human D1 dopamine receptor | P21728 | HEK293 D1, CRE-luciferase, dopamine EC30 potentiation; actives deviate in either direction | B-score at 10 µM | hit rate 5.9% among 58,000 | AID 641;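 active means luminescence count or its row- and column-corrected plate score outside the 99.7% band of the plate's sample wells, on either side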
ROCK2 inh = ROCK2 (human) kinase inhibition | purified ROCK2, Kinase-Glo ATP depletion luminescence | inhibition, % at 6 µM | hit rate 0.35% among 60,000;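 active means inhibition above the screen-wide mean inhibition plus 3 SD, cut at about 18% in these data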
hDAT+cocaine = human DAT dopamine uptake with cocaine, either direction; LLC-PK1 hDAT cells, [14C]-dopamine uptake with cocaine IC80; actives deviate in either direction; B-score at 10 µM; hit rate 1.3% among 110,000;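 active means Z score or B-score, a plate-position-corrected score, falls beyond the plate's 99.7% confidence bounds, in either direction; inactive means both scores lie inside the 99.7% bounds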
Target sequence (Q01959 whole entry, looked up): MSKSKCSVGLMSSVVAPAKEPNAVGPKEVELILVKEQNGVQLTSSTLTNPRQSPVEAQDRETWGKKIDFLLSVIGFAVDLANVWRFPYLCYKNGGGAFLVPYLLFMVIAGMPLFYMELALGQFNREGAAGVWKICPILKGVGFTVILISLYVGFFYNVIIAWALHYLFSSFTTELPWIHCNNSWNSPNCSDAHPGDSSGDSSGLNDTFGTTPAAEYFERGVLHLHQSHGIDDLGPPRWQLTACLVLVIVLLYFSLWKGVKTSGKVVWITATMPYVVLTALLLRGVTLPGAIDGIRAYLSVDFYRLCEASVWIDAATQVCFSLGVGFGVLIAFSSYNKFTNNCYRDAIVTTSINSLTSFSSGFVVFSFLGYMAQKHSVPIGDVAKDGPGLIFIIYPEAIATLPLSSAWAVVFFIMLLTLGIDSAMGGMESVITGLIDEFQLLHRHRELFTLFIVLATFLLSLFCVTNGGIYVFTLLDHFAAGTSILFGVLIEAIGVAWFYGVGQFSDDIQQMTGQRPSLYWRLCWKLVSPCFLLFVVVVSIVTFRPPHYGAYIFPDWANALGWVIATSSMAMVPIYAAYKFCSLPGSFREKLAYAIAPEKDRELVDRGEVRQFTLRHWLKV
PKA inh = blocks human protein kinase A activity | AID 524 | hit rate 0.1% among 65,000 | P17612 | inhibition, % at 6 µM | PKA Kemptide phosphorylation, Kinase-Glo ATP luminescence;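 active means inhibition above the screen-wide mean inhibition plus 3 SD, cut at about 21% in these data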
D1 PAM confirm = confirmation of human D1 dopamine receptor allosteric modulators | HEK293 D1 CRE-luciferase, dopamine EC30 potentiation; active compounds read high | hit rate 88% among 2,200 | shares compounds with D1 allo mod | luminescence at 10 µM;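 active means luminescence in either of two replicates above the same-plate mean plus 3 SD of the low-dose dopamine control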
D1 ag no DA = D1 (human) signaling in absence of dopamine; AID 646; shares compounds with D1 allo mod; luminescence at 10 µM; HEK293 D1 CRE-luciferase, luminescence, no dopamine; active compounds read high; hit rate 0.8% among 1,900; in the data active means luminescence above about 3900
Isoprot counter = isoproterenol response counter-screen activity for D1 modulators; shares compounds with D1 allo mod; calls only at 10 µM; hit rate 63% among 2,200; AID 647; HEK293 D1 CRE-luciferase, isoproterenol EC30 counter-screen;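 active means luminescence in either replicate above plate mean of wells with a partly effective reference agonist dose plus 3 SD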;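 further: isoproterenol raises cAMP through native beta-adrenoceptor Gs so signal bypasses D1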
Numbers stand for hits; - = inactive; . = no result shown; + = active, no number.

SMILES	JNK3 blocker	D1 allo mod	ROCK2 inh	hDAT+cocaine	PKA inh	D1 PAM confirm	D1 ag no DA	Isoprot counter
Cc1ccc(NC2c3ncccc3C(=O)N2C2CCCCC2)cc1C (configuration not stated)	-	4.08	-	-	-	10752	-	+
CCN1CCN(C(=O)c2nn(-c3ccc(C)cc3)c(=O)c3c2c2ccccc2n3C)CC1	-	4.8	-	-	-	-	.	-
O=C1NC(c2ccco2)Nc2ccccc21 (configuration not stated)	-	-	-	-	-	.	.	.
O=C(O)CCC(=O)N1CCc2cc(S(=O)(=O)NC3CCCc4ccccc43)ccc21 (configuration not stated)	-	-	-	-	-	.	.	.
O=C(Nc1ccc(Cl)cc1)c1ccncc1	.	-	.	-	.	.	.	.
Cc1c(S(=O)(=O)Nc2cccc(Cl)c2)c(=O)n(C)c(=O)n1C	-	2.7	-	-	-	-	-	-
CC1(c2nnc(Cc3ccccc3)o2)CC(c2ccc([N+](=O)[O-])cc2)=NO1 (configuration not stated)	.	.	.	-	.	.	.	.
CC(=O)n1c2ccccc2c2nc(NC(C)C)sc21	-	6.4	-	-	-	8636	-	+
CCOC(=O)c1c(C)[nH]c(C(=O)Cn2c(=O)c3c(ncn3CC)n(Cc3ccccc3)c2=O)c1C	-	13	-	-	-	20428	-	+
CC(Sc1nc(N(C)C)nc(N2CCOCC2)n1)C(=O)Nc1ccccc1 (configuration not stated)	-	4.8	-	-	-	9356	-	+
N#CCc1nc2c3c4c(sc3ncn2n1)CCCC4	-	9.5	-	-	-	11284	-	+
CN1CC(c2ccc(C#N)cc2)C2(COc3ccccc3C2=O)C12C(=O)Nc1ccccc12 (configuration not stated)	.	.	.	-	.	.	.	.
COCCNC(=O)C1CC(c2ccc(C(F)(F)F)cc2)=NO1 (configuration not stated)	.	.	.	-	.	.	.	.
CN1CCN(c2nc(-c3cccnc3)nc3ccccc23)CC1	-	.	-	-	-	.	.	.
O=C(NCc1cccnc1)C1CC(=O)N(C2CCCCC2)C1 (configuration not stated)	-	-	-	-	-	.	.	.
Cn1c(CCNC(=O)c2ccccc2F)nnc1SCc1nc2ccccc2c(=O)[nH]1	-	-	-	-	-	.	.	.
CC1CCc2c(sc3ncnc(N4CCOCC4)c23)C1 (configuration not stated)	.	17.4	.	-	.	13928	-	+
Cc1ccccc1-c1cc2c(nn1)-c1ccccc1C2=O	.	.	.	-	.	.	.	.
CCOC(=O)Nc1sc(C(=O)N(CC)CC)c(C)c1C(=O)OCC	-	5.1	-	-	-	14176	-	-
O=C(O)C(O)c1ccccc1 (configuration not stated)	.	.	.	-	.	.	.	.
O=C1C(Cl)=C(NCC2CCCO2)C(=O)N1C1CCCCC1 (configuration not stated)	-	4.4	-	-	-	8656	-	-
COc1ccc2[nH]c(=O)c(CN(Cc3cccs3)Cc3nnnn3C(C)(C)C)cc2c1	-	5.3	-	2.5	-	7020	-	-
N/C(=N\OC(=O)CC1CCCCC1)c1ccccn1	.	.	.	-	.	.	.	.
CCCCn1c(NC(C)=O)c(C#N)c2nc3ccccc3nc21	-	3.8	-	-	-	11192	-	-
Clc1ccc(Nc2nc(-c3cccnc3)cs2)cc1	.	.	.	-	.	.	.	.
SMILES	JNK3 blocker	D1 allo mod	ROCK2 inh	hDAT+cocaine	PKA inh	D1 PAM confirm	D1 ag no DA	Isoprot counter
CCn1nc(NC(=O)c2cccnc2)c2cc3ccccc3nc21	-	6.64	-	-	-	7008	-	+
O=C1CC(c2ccccc2)Sc2ccccc2N1 (configuration not stated)	-	26	-	-	-	18012	-	+
CCOC(=O)c1sc(NC(C)=O)c(C(=O)OCC)c1C	-	.	-	-	-	.	.	.
O=C1NC(Nc2ccccn2)(C(F)(F)F)C(=O)N1c1ccc(F)cc1 (configuration not stated)	-	-	-	-	-	.	.	.
CCOc1ccccc1NC(=O)C1CCN(S(=O)(=O)c2cccc3cccnc23)CC1	-	-	-	.	-	.	.	.
CC1CCN(c2nc3c(c(=O)[nH]c(=O)n3C)n2Cc2ccccc2)CC1	-	7.89	-	-	-	16032	-	+
CCC(NC(C)C)C(O)c1ccc(O)c(O)c1 (configuration not stated)	-	13	-	-	-	9904	3836	+
CCOC(=O)c1c(NC(=O)c2cc(C3CC3)on2)sc2c1CCCC2	-	-	-	.	-	.	.	.
O=C1COc2ccccc2N1Cc1ccccc1Cl	-	4.9	-	-	-	7968	-	-
CCOC(=O)c1cc(C)n(-c2ccc(OC)c(OC)c2)c1C	-	.	-	-	-	.	.	.
CCOc1ccccc1NC(=O)C1C2C=CC(O2)C1C(=O)O (configuration not stated)	-	4.8	-	-	-	-	-	-
COc1cc(-c2nn3c(-c4ccccc4)nnc3s2)cc(OC)c1OC	-	3.3	-	2.7	-	14804	-	+
CCc1nc(NCc2ccco2)c2oc3ccccc3c2n1	.	13.4	.	-	-	-	.	-
OC1CCN(c2c3c(nc4cc(-c5cccc(F)c5)nn24)CCCC3)CC1	.	7.43	.	-	-	17644	-	+
CC(=O)Nc1ccc(S(=O)(=O)c2ccc(N)cc2)cc1N	-	-	-	-	-	.	.	.
CC(C1CC1)N(C(=O)NC1CCS(=O)(=O)C1)c1ccccc1 (configuration not stated)	-	-	-	-	-	.	.	.
COC(=O)c1cc(Br)c(=O)n(-c2ccccc2F)c1	.	.	.	-	.	.	.	.
CCOC(=O)NCCc1ccc(OC)cc1	-	3.75	-	-	-	8468	-	-
COc1cccc(C2C(C(=O)c3cccs3)=C(O)C(=O)N2CCCn2ccnc2)c1OC (configuration not stated)	-	-	-	.	-	.	.	.
N#Cc1nc(-c2ccc(OCc3ccccc3)cc2)oc1NCc1ccco1	-	-	-	-	-	.	.	.
CSc1oc(-c2ccco2)nc1S(=O)(=O)c1ccc(Br)cc1	-	3.99	-	-	-	15096	-	-
C#CCOCCOCCOCCNc1nc(N2CCN(C(=O)C([C@@H](C)CC)n3cc(C(N)Cc4ccc(O)cc4)nn3)CC2)nc(N2CCN(C(=O)[C@H](CCC(=O)O)n3cc(C(N)Cc4ccc(O)cc4)nn3)CC2)n1 (some centres not stated)	.	.	.	-	.	.	.	.
CCCn1c(CCc2ccccc2)nnc1SCC(=O)N1CCOCC1	-	3.2	-	-	-	-	-	-
